Here are results for 19 compounds from PubChem BioAssay (NCATS).

Inconclusive results are not listed. Entries that show only a call come without a potency. Active and inactive are the calls of the source. Calls come from the whole dose curve; as a rule, active = well fitted cell-killing curve with a large enough effect; inconclusive = small, poorly fitted or top-dose-only effect, or effect the other way; inactive = flat fitted curve, though single readings scatter. Numbered stars: 1 amine (or outer) side, 2 acyl side, 3 side chain; on linkers, the order of the positions; unused ones are H or OH. Bridge positions count the residues as written; N and C are the ends. Square brackets hold non-standard residues; d marks the D form. Peptide text beside a SMILES is read from it. I, II: the chains in the order shown. Actinocin(9to1) = Cc1c2oc3c(C)ccc(C(=O)[*:1])c3nc-2c(C(=O)[*:2])c(N)c1=O; NMeV = CN[C@H](C(=O)O)C(C)C; Sar = CNCC(=O)O
Potency is the fitted concentration of half-maximal effect.

The assay is described as follows: MultiTox-Fluor Cytotoxicity Assay - LYMP1-001 - Dead Cells (AID 946). To be noted: LYMP1-001 lymphoblastoid cells, dead-cell protease fluorescence; series mostly up to 92.2 µM. From the text: NIH Chemical Genomics Center [NCGC]
NIH Molecular Libraries Screening Centers Network [MLSCN]
National Institutes of Environmental Health Sciences [NIEHS]
National Toxicology Program [NTP]
We have developed a 1536-well cell-based assay for quantitative high throughput screening (qHTS) against a number of cell lines to determine in vitro cytotoxicity of small molecules. This particular assay uses a human lymphoblastoid cell line (LYMP1-001) purchased from Coriell Institute for Medical Research.
NCGC Assay Protocol Summary:
The MultiTox-Fluor Cytotoxicity Assay (Promega) is a homogeneous method to simultaneously measure the relative number of live and dead cells in culture by detecting changes in cell membrane integrity. There are two fluorogenic peptide substrates in the assay reagent. Viable cells are determined when the cell-permeant substrate (GF-AFC) enters the cell and is cleaved by protease from live cells resulting in liberated fluorophore. This live-cell protease activity restricted to viable cells is proportional to cell number. The dead cells are determined by using fluorogenic cell-impermeant peptide substrate (bis-AAF-R110) which cleaved by dead cell proteases leaking from damaged cell membrane.
Using the MultiTox-Fluor Cytotoxicity Assay, the relative number of dead cells was measured in the lymphoblastoid cell line with complete culture medium following compound treatment for 16 hours. The assay was performed in opaque black Kalypsys 1536-well plates. In the screen, tetraoctylammonium bromide was used as positive control. Library compounds were measured for their ability to cause acute toxicity in the cell line, as reflected by an increase in dead cell protease activity, in a concentration-dependent manner. Data were normalized to the controls for basal activity (DMSO only) and 100% stimulation (15 uM tetraoctylammonium bromide). AC50 values were determined from concentration-response data modeled with the standard Hill equation.
qHTS protocol for MultiTox-Fluor Cytotoxicity assay
[Step] [Parameter] [Value] [Description]
1. Reagent; 5 uL; 2500 lymphoblastoid cells/well
2. Time; 5 hr; 37 C incubation
4. Controls; 23 nL; Tetraoctylammonium bromide 6.4pM to 92 uM
5. Time; 16 hr; 37 C incubation
6. Reagent; 5 uL; MuliTox-Fluor Assay reagent
7. Time; 60 min; Room Temperature
8. Detection; dead-cell fluorescence (Ex/Em=485/520); EnVision plate reader
Keywords: cytotoxicity, lymphoblastoid cell line, fluorescence, NTPHTS, NTPHTS_NCGC, NIEHS, EPA, DSSTox, MLSMR, MLSCN, NIH Roadmap, qHTS, NCGC
As to `COc1cccc2c1C(=O)c1c(O)c3c(c(O)c1C2=O)C[C@@](O)(C(C)=O)C[C@@H]3O[C@H]1C[C@H](N)[C@H](O)[C@H](C)O1`, the Potency was 0.501 µM (active).

For the compound `CC(O)C(=O)O` (centres undefined), the Potency result was “inactive”.

For `COc1cccc2c1C(=O)c1c(O)c3c(c(O)c1C2=O)C[C@@](O)(C(=O)CO)C[C@@H]3O[C@H]1C[C@H](N)[C@H](O)[C@H](C)O1`, the Potency is 2.51 µM (active).

Turning to `CN(C)/N=N/c1nc[nH]c1C(N)=O`, the Potency result was “inactive”.

Turning to `C=CCc1ccc(O)c(OC)c1`, the Potency result is “inactive”.

As for `CC(=O)O[C@]1(C(C)=O)CC[C@H]2[C@@H]3C[C@H](C)C4=CC(=O)CC[C@]4(C)[C@H]3CC[C@@]21C`, the Potency result is “inactive”.

Turning to `Nc1ccc(C(=O)O)cc1`, the Potency result is “inactive”.

Take `O=C(O)CCCCC(=O)O`: the Potency result is “inactive”.

Take `O=c1ccc2ccccc2o1`: the Potency result is “inactive”.

For the compound `NC(=NCCCCCCN=C(N)/N=C(\N)Nc1ccc(Cl)cc1)/N=C(\N)Nc1ccc(Cl)cc1`, the Potency is 50.1 µM (active).

Take `CC(=O)Oc1ccc(C(c2ccc(OC(C)=O)cc2)c2ccccn2)cc1`: the Potency result is “inactive”.

For the compound `CCCCCCc1ccc(O)cc1O`, the Potency result was “inactive”.

Turning to `C[C@]12CC[C@@H]3c4ccc(O)cc4CC[C@H]3[C@@H]1CC[C@@H]2O`, the Potency entry is “inactive”.

Turning to `Oc1c(I)cc(Cl)c2cccnc12`, the Potency result is “inactive”.

In the case of `Oc1c(Cl)cc(Cl)cc1Sc1cc(Cl)cc(Cl)c1O`, the Potency entry is “inactive”.

`O=C1OC(c2ccc(O)cc2)(c2ccc(O)cc2)c2ccccc21`: the Potency result was “inactive”.

For `Oc1ccc(Cl)cc1Sc1cc(Cl)ccc1O`, the Potency entry was “inactive”.

Take `COC1=CC(=O)C[C@@H](C)[C@]12Oc1c(Cl)c(OC)cc(OC)c1C2=O`: the Potency result is “inactive”.

For `Cc1c2oc3c(C)ccc(C(=O)N[C@@H]4C(=O)N[C@H](C(C)C)C(=O)N5CCC[C@H]5C(=O)N(C)CC(=O)N(C)[C@@H](C(C)C)C(=O)O[C@@H]4C)c3nc-2c(C(=O)N[C@@H]2C(=O)N[C@H](C(C)C)C(=O)N3CCC[C@H]3C(=O)N(C)CC(=O)N(C)[C@@H](C(C)C)C(=O)O[C@@H]2C)c(N)c1=O` (I: T[dV]P[Sar][NMeV] / II: T[dV]P[Sar][NMeV]; ester I:1-I:C, II:1-II:C; linker I:N-II:N via Actinocin(9to1)), the Potency is 0.0126 µM (active).
